V-ATPase pHluor: yeast V-ATPase proton transport regulation by pHLuorin; S. cerevisiae, pHLuorin cytosolic pH fluorescence; response, % at 10 µM; 0.37% of 350,000 active; in the data active means response mostly above about 7.3%, no sharp cut-off; inactive means mostly below about 5.4%; further: actives read high
Rev-erbA mod: modulates human Rev-erb alpha binding to DNA; 0.79% of 370,000 active; activity, % at 10 µM; AID 1259318; Rev-erbα–FITC-DNA binding, fluorescence polarization, 90 min;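 active means activity above about 14%, limit read from the data; passing the limit was not always enough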
PG9 Ab binder: binds the HIV-1 gp120 antibody PG9; TR-FRET gp120-PG9 antibody binding; inhibition, % at 6.7 µM; 0.43% of 360,000 active; AID 624416; in the data active means inhibition above about 8.5%
NPR2 activator: GC-B (human) receptor activation; HEK293-GC-B cells, CNP EC30, cGMP TR-FRET; 0% at EC30 CNP, 100% saturating CNP; activation, % at 10 µM; 0.11% of 370,000 active;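 active means activation at 10 µM reaching about 35% in either raw or pattern-adjusted values, limit read from the data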
NPR1 activator: GC-A (human) enzyme activation | P16066 | HEK293 GC-A cells, cGMP TR-FRET, EC30 ANP; 0% at EC30 ANP, 100% saturating ANP | activation, % at 10 µM | 0.14% of 370,000 active | AID 1671463; in the data active means activation above about 40%
Each line names hits and unclear results; the compound was inactive in the other large screens. Shown are actives, neighbours in structure and some others; about 1.6% of the full set was active somewhere.

CCCOc1ccc(/C=C2/C(=O)ON=C2C)cc1Cl	NPR1 activator 45
COc1ccc(-c2nnc(NC(=O)c3cccs3)s2)c(OC)c1	none
Cc1cc(C)nc(SCC(=O)Nc2cc(C)on2)n1	none
CCCOc1ccc(C(=O)NNC(=S)NC(=O)CC)cc1	NPR2 activator 64
CC(=O)c1c(C)[nH]c(C(=O)Nc2ccccc2C)c1C	none (no result: V-ATPase pHluor, PG9 Ab binder)
C[C@@H]([C@@H](O)c1ccccc1)N(C)C(=O)C(N)Cc1ccccc1 (stereo partly specified)	V-ATPase pHluor 26.2
Cc1ccc(Cn2c(=O)c3ccccc3n3nc(C)cc23)cc1	NPR2 activator 36
CC(=O)Nc1ccc(S(=O)(=O)N2CCN(Cc3ccncc3)CC2)cc1	none
Cc1ccc(S(=O)(=O)N2CCOCC2)cc1NC(=O)CNc1ccccc1N1CCCC1=O	V-ATPase pHluor 22
COc1ccc(OC)c(S(=O)(=O)Nc2ccc(Oc3ccccc3)cc2)c1	V-ATPase pHluor 13
CN(C)CCC(=O)c1ccc(Cl)cc1	NPR1 activator 62
c1cc2ccn(CC3CC3)c2cc1-c1ccc2ccn(CC3CC3)c2c1	NPR2 activator 38.0 (no result: V-ATPase pHluor, PG9 Ab binder)
O=C(CBr)Nc1c2c(nn1-c1ccccc1)CSC2	V-ATPase pHluor 11
C(=C\c1ccncc1)/c1ccccc1	V-ATPase pHluor 18
Cc1nnc(SCC(=O)Nc2ccc(N3CCOCC3)cc2)n1Cc1ccccc1	V-ATPase pHluor 23
CCOC(=O)C1=C(N)Oc2cc(O)ccc2C1c1ccc(Br)cc1 (stereo unspecified)	NPR1 activator 53
CN1/C(=C\C(=S)NC(=O)c2cccc(Br)c2)C(C)(C)c2ccccc21	none
CCN1C(=O)N[C@@H](c2cccs2)C(C(=O)OC)=C1C	none
COc1ccc(-c2cn[nH]c2-c2ccc(OC)cc2O)cc1	none
Oc1ccc(-c2[nH]ncc2-c2ccc(Cl)cc2)c(O)c1	NPR1 activator 49
NCCCC[C@H](N)C(=O)O	none (no result: V-ATPase pHluor, PG9 Ab binder, NPR2 activator, NPR1 activator)
O=C1C(SCCO)=C(SCCO)C(=O)c2ccccc21	NPR1 activator 51
Nc1[nH]c(C(=O)c2ccc(Br)cc2)c(-c2ccc(Cl)cc2[N+](=O)[O-])c1C(=O)NCCc1c[nH]c2ccccc12	none (no result: V-ATPase pHluor)
COc1ccc(S(=O)(=O)/N=C2/C=CC(=O)C(C)=C2C)cc1	none (no result: Rev-erbA mod, PG9 Ab binder, NPR2 activator, NPR1 activator)
Cc1ccc(S(=O)(=O)ON2C(=O)c3ccccc3C2=O)c(C)c1	V-ATPase pHluor 8.1, NPR2 activator 46, NPR1 activator 41
CCCc1nc(SCC(=O)Nc2nccs2)c2ccccc2n1	none
CC(=O)C1=C(c2ccccc2)OC(N)=C(C#N)C1c1ccccc1C (stereo unspecified)	none
COC(=O)[C@]12C[C@H](CC(=O)NCc3cccs3)C(=O)N(Cc3ccccc3)C1=C[C@H](COCc1ccccc1)O[C@@H]2C	none (no result: V-ATPase pHluor, PG9 Ab binder)
COc1cc(/C=C2\C(=O)N(CCC#N)N=C2C)ccc1OCC(=O)Nc1ccccc1	NPR2 activator 47, NPR1 activator 53
CCCNC(=O)c1onc(CSc2ccccn2)c1C(=O)NCCC	V-ATPase pHluor 22
CCOC(=O)c1sc(SC)nc1N	none
Clc1ccc(CCNc2nc3ccccc3n3nnnc23)cc1	none
COc1cc([C@H]2c3[nH]c4ccccc4c3C[C@H]3C(=O)N4[C@@H](c5cc(OC)c(OC)c(OC)c5)c5[nH]c6ccccc6c5C[C@H]4C(=O)N23)cc(OC)c1OC	none (no result: Rev-erbA mod, PG9 Ab binder, NPR2 activator, NPR1 activator)
CCCN1C(=O)/C(=C/c2c(NCCCOCC)nc3c(C)cccn3c2=O)SC1=S	none
COc1ccc(N2C(=O)CC(Sc3nnnn3-c3ccc(F)cc3)C2=O)cc1 (stereo unspecified)	none
Cc1cc(C)c(S(=O)(=O)ON2C(=O)c3ccccc3C2=O)cc1C	NPR2 activator 36
COC(=O)c1ccc(C2c3[nH]c4ccccc4c3C[C@H]3C(=O)N(C4CC4)CC(=O)N23)cc1 (stereo partly specified)	NPR1 activator 55
O=C(COc1ccc(-c2nnco2)cc1)N1CCOCC1	V-ATPase pHluor 15
Cc1ccc(CCNC(=O)CCNS(=O)(=O)c2ccc3c(c2)c(=O)n(C)c(=O)n3C)cc1	V-ATPase pHluor 20
CCCCOc1ccc(/C=c2\sc3ncnn3c2=O)cc1	NPR1 activator 67
COc1ccc(NC(=O)c2cc3ccccc3[nH]2)cc1	none
COc1ccc(-c2cc(-c3nnc(SCC(=O)Nc4nccs4)n3N)[nH]n2)cc1	none (no result: V-ATPase pHluor, PG9 Ab binder)
Cc1ccc(Nc2cc(C)nc3ncnn23)c(Cl)c1	none
CC(=O)c1sc(NC(=O)COc2ccc(C)c(C)c2)nc1C	none

Compound activity: PubChem BioAssay, several laboratories
